# In the library only some 6.6% were active in any assay of this set; here they are far more common.
# GDH-TPI inh: GDH-TPI coupling enzyme inhibitors, primary screen, artefact control for M. tuberculosis FBA inhibitor project, biochemical, absorbance, full deck | GDH-TPI coupled enzyme counterscreen, NADH absorbance | inhibition, % at 4.8 µM | hit rate 1.2% among 360,000 | AID 588335, 2011; in the data active means inhibition above about 30%;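 further: 0% = DMSO wells and 100% = wells lacking the enzyme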
# Anthrax LF prot: Bacillus anthracis LF protease inhibitors, primary screen, biochemical, multiplex microsphere, MLPCN library | multiplex microsphere protease cleavage assay | inhibition, % at 10 µM | hit rate 0.12% among 360,000 | AID 588501, 2011; further: plate controls were buffer without enzyme for full effect and enzyme alone for no effect
# Target sequence (P15917 whole entry, looked up): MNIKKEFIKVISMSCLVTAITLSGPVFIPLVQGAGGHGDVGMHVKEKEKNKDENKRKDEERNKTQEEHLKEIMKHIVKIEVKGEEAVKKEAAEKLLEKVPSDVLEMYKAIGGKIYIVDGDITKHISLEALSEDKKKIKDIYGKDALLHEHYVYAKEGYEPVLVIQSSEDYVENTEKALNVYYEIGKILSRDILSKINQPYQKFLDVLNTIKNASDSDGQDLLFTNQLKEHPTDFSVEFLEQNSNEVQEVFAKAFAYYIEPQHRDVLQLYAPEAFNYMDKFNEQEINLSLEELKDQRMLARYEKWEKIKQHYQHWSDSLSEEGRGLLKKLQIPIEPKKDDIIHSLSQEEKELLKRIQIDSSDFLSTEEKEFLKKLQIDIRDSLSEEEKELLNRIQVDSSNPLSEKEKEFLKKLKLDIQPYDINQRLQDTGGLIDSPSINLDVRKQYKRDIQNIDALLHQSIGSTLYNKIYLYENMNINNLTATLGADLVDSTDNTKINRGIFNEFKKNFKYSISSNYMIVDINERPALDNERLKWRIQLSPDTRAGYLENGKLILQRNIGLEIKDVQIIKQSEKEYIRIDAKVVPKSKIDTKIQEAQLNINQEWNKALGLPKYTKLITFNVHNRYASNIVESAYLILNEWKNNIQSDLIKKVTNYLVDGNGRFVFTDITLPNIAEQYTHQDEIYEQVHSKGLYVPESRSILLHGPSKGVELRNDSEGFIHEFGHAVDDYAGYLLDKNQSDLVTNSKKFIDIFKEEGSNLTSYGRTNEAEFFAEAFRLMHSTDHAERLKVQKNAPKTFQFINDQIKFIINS
# Autofluor counter: counter-screen for toxin protease inhibitors: compound fluorescence; compound autofluorescence counterscreen, microsphere flow cytometry; active compounds read high; AID 624483; hit rate 3.1% among 360,000; fluorescence intensity (test concentration not listed); in the data active means fluorescence intensity above about 16000; inconclusive means no clear call, values can overlap the other calls
# FBA Mtb inh: Mtb FBA enzyme inhibitors, primary screen, biochemical, fluorescence, strain H37Rv; Fructose-bisphosphate aldolase (Mycobacterium tuberculosis (strain ATCC 25618 / H37Rv)), …; purified M. tuberculosis FBA, fluorescence read-out; inhibition, % at 1 µM; hit rate 2.3% among 360,000; in the data active means inhibition above about 27%;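 further: 0% = vehicle and 100% = reference inhibitor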
# BoNT F protease: BoNT/F light chain protease inhibitors, primary screen, biochemical, flow cytometry, MLPCN library. Botulinum neurotoxin type F light chain protease (Clostridium botulinum). Multiplex microsphere protease cleavage assay. inhibition, % at 10 µM. hit rate 0.22% among 360,000; in the data active means inhibition above about 35%, passing the limit was not always enough; inconclusive means no clear call, values can overlap the other calls; further: plate controls were buffer without enzyme for full effect and enzyme alone for no effect
# BoNT A protease: BoNT/A light chain protease inhibitors, primary screen, biochemical, flow cytometry, MLPCN library. Botulinum neurotoxin type A light chain protease (Clostridium botulinum A str. ATCC 3502). inhibition, % at 10 µM. AID 588499, 2011. multiplex microsphere protease substrate cleavage. hit rate 0.17% among 360,000; further: plate controls were buffer without enzyme for full effect and enzyme alone for no effect
# Starred values were filed as active, the others as inactive; ? = inconclusive; · = no result shown. Unless noted, no stated cut-off is given here; in the data, active means inhibition above about 30%; inconclusive means no clear call, values can overlap the other calls; inactive means below that.
SMILES,GDH-TPI inh,Anthrax LF prot,Autofluor counter,FBA Mtb inh,BoNT F protease,BoNT A protease
Cc1ccc(C(=O)OCC(=O)Nc2cccc(S(=O)(=O)NC3=NCCCCC3)c2)c(C)c1,5,0,4170,2,2,0
CC1(C)CC(NC(=O)c2sc3cc(Cl)ccc3c2Cl)CC(C)(C)N1,0,-2,4898,-1,-1,-1
CCc1ccccc1NC(=O)C1CCCN(c2nccc(C)n2)C1 (stereo not drawn),6,0,3785,10,-12,-2
Cc1ccc(S(=O)(=O)Nc2nc3ccccc3nc2NCc2ccco2)cc1,32*,15,8494,22,11,17
Cc1n[nH]c(=O)nc1NC(C)c1ccccc1 (stereo not drawn),0,2,22579*,6,2,3
COC(=O)c1ccc(/C=N/NC(=O)C(=O)NCC2CCCO2)cc1 (stereo not drawn),10,4,4153,3,?,2
COc1ccc(C(=O)N2CCN(c3nnnn3-c3ccccc3)CC2)cc1OC,-4,-1,23177*,1,-1,0
Cn1c(-c2ccc3c(c2)OCO3)cnc1NCc1ccccc1,4,-8,22213*,1,5,2
Cn1cnc([N+](=O)[O-])c1NCc1ccccc1,-9,?,3764,1,40*,7
COc1ccc(OC)c(NC(=O)C2CCN(S(=O)(=O)c3ccc4c(c3)CC(C)N4C(C)=O)CC2)c1 (stereo not drawn),8,-1,6271,0,-6,-1
O=C(Cc1ccccc1)c1ccc(O)cc1O,38*,-2,11166,3,17,2
CN(C)c1ccc(C=C2C(=O)NC(=O)NC2=O)cc1,31*,-4,3752,-3,-3,0
O=C(CCCCCN1C(=O)c2ccccc2C1=O)Nc1ccc(S(=O)(=O)N2CCCCC2)cc1,-8,-1,21502*,0,2,?
O=c1[nH]c(=S)[nH]c2c1CN(Cc1ccc(F)cc1)CC2,23,-3,4003,25,-3,2
Cc1ccc(C)c(S(=O)(=O)N2CCN(C(=O)c3n[nH]c(=O)c4ccccc34)CC2)c1,2,2,5137,-1,9,2
Cc1cc(N2C(=O)C(O)=C(C(=O)c3cccs3)C2c2ccc(F)cc2)no1 (stereo not drawn),15,-6,5894,6,-2,0
CCc1c(C)c(C#N)c2nc3ccccc3n2c1NCC1CCCO1 (stereo not drawn),8,-5,9497,6,5,0
CC(C)(C)OC(=O)N1CCC[C@H]1C(=O)N1CCC[C@H]1C(=O)NCc1ccncc1,·,4,5890,·,16,0
COc1cc(C2Nc3ccc4ncccc4c3C3=C2C(=O)CCC3)cc(OC)c1OC (stereo not drawn),12,2,3181,3,-1,0
C=C(C)c1cccc(C(C)(C)NC(=O)N2CCCCC2CC)c1 (stereo not drawn),5,0,3368,180*,-7,0
O=C(Nc1c(-c2ccc3c(c2)OCO3)[nH][nH]c1=O)c1cccc(C(F)(F)F)c1,·,1,5722,0,-2,0
CCCCc1c(O)nc(N2CCN(Cc3ccccc3)CC2)[nH]c1=O,-3,0,21940*,1,4,2
CCCNC(=O)c1csc2c1CCCCC2,6,2,4595,-10,9,1
COc1ccc2c(=O)c(-c3cnn(-c4ccccc4)c3)c(C)oc2c1,-7,-2,10843,3,-15,-2
COc1cc(CNC(=O)c2cc(-c3ccc(F)cc3OC)n[nH]2)cc(OC)c1,11,-1,2906,5,2,-1
COc1cc(OC)nc(Nc2nc(CN)cs2)n1,14,-2,2945,4,-4,0
N#Cc1ccc(-c2ccc(F)cc2)nc1Oc1ccccc1,3,8,9942,0,-1,-1
COC(=O)c1ccc(NC(=O)CSc2nc3ccccc3c(=O)[nH]2)cc1,-5,-1,20547*,1,0,0
Fc1ccccc1OCCSc1nnnn1-c1ccccc1,0,-2,20510*,0,-2,-2
COc1ccc(NC(=O)C(C)NS(=O)(=O)c2ccc(NC(C)=O)cc2)cc1Cl (stereo not drawn),-1,-3,23479*,2,-4,0

# Screens deposited in PubChem BioAssay by several laboratories.
